“And” between values parts separate entries of the source, which are not always exact repeats. Equal values may be shown once. Results filed as inconclusive are left out. A structure can be active in one record and inactive in another. The source made the active and inactive calls. Unless noted, the call rests on the fitted dose curve; in most records, active means well fitted curve in the direction sought with a large enough effect; inconclusive means small, poorly fitted or top-dose-only effect, or another doubt; inactive means no such curve, though single readings can be large; an effect the other way counts as inactive or inconclusive.

The values that follow come from PubChem BioAssay (NCATS).

For experiment [1], the target named is Guanine nucleotide-binding protein G(i) subunit alpha-1 (Homo sapiens) (UniProt P63096). Briefly: qHTS Assay for Inhibitors of RGS12 GoLoco Motif Activity (Green Fluorophore) (AID 879).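 Further: 0% = labeled peptide with Gαi1 and full inhibition = labeled peptide alone without protein; negative values mean loss of peptide binding seen as reduced polarization.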 In outline:
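Fluorescence polarization assay: 50 nM Gαi1 with 10 nM FITC-labeled RGS12 GoLoco peptide in 10 mM Tris pH 7.5, 150 mM NaCl, 0.1 mM GDP, 0.05% NP40, 10 min at room temperature with compound.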

In experiment [2] the target is Cytochrome P450 2C9 (Homo sapiens) (UniProt P11712). The experiment in a line: qHTS Assay for Inhibitors and Substrates of Cytochrome P450 2C9 (AID 883). Further: nearly all actives have a fitted effect of over 60% in size. Further: potency means the concentration at half of the fitted maximal effect. In a few lines: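 Inhibition of CYP2C9 is scored as loss of luminescence, with 57uM sulphaphenazole defining 100% inhibition. Substrate Luciferin-H is used at 100uM, equal to its KM; enzyme at 10nM in 25mM KPO4, 60 min at 37C with NADPH regeneration.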
Chain of Cytochrome P450 2C9 (Homo sapiens) (P11712 whole entry, looked up): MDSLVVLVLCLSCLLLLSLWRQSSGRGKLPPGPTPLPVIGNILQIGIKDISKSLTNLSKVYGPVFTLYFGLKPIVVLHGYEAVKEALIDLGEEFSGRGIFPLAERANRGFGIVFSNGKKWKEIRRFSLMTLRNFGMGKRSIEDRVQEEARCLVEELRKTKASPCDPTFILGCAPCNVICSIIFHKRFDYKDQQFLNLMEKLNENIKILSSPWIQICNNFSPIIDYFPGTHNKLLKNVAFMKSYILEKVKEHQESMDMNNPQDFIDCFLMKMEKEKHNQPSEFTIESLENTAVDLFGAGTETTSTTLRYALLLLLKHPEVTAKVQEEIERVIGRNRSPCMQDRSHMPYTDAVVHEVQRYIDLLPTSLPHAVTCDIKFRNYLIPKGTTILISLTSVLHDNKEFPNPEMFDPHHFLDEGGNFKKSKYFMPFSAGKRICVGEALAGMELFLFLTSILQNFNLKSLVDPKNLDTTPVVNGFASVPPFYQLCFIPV

Experiment [3] has as its target Cytochrome P450 3A4 (Homo sapiens) (UniProt P08684). Briefly: qHTS Assay for Inhibitors and Substrates of Cytochrome P450 3A4 (AID 884). Further: on the % scale 0 is the no-effect control and ±100 the full control effect; nearly all actives have a fitted effect of over 50% in size. In outline: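 20 nM human CYP3A4 with 25 uM Luciferin-PPXE (at KM) in 200 mM KPO4, preincubated 10 min with compound; NADPH regeneration started a 60 min RT reaction. Luciferin detected by luminescence, normalized to 57 uM ketoconazole as full inhibition.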
On the technique in general: Quantitative high-throughput screening tests each substance at several concentrations.

The target of experiment [4] is Cytochrome P450 2D6 (Homo sapiens) (UniProt P10635). The experiment in a line: qHTS Assay for Inhibitors and Substrates of Cytochrome P450 2D6 (AID 891). Further: nearly all actives have a fitted effect of over 60% in size. Further: potency means the concentration at half of the fitted maximal effect. In outline:
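Human CYP2D6 (5 nM) with 30 uM Luciferin-ME EGE (at Km) in 100 mM KPO4, compound preincubated 10 min, then NADPH regeneration system for 60 min at room temperature. Luciferin read by luminescence; normalized to 1.43 uM quinidine.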

Experiment [5] concerns the target Cytochrome P450 2C19 (Homo sapiens) (UniProt P33261). The experiment in a line: qHTS Assay for Inhibitors and Substrates of Cytochrome P450 2C19 (AID 899). Further: nearly all actives have a fitted effect of over 60% in size. Further: potency means the concentration at half of the fitted maximal effect. In outline:
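5nM enzyme + 10uM Luciferin-H EGE (=KM), 50mM KPO4; cpd pin-transferred, 10 min 37C; NADPH regen, 60 min 37C; stopped w/ luciferin detection reagent, 20 min; luminescence. Normalized to 57uM ketoconazole (AC100).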

The nature of experiment [6]: qHTS Assay for Identification of Small Molecule Antagonists for NFkB Signaling Pathway (AID 895; active means well fitted inhibition curve with a large enough effect in the signal ratio, with a control signal flat, not every such curve was filed as active; the % refers to the signal ratio; further: on the % scale 0 is the no-effect control and ±100 the full control effect). In a few lines:
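Beta-lactamase reporter read-out (460 and 530 nm emission ratio, 405 nm excitation, 2 hrs substrate loading RT) after 5 hr stimulation with 10 pM TNF alpha in compound-treated NFkB-bla ME-180 cells in low-serum medium.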

A short description of experiment [7]: Confirmation and Secondary Assay for Modulators of Hemoglobin Beta Chain Splicing at IVS2 654 locus (AID 910).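 Further: HeLa cells stably carrying EGFP split by mutant beta-globin IVS2-654 intron; per-well total GFP intensity by laser scanning cytometry after 2-day treatment; % of control where 0% means no effect.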 In a few lines: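 Readout: per-well total peak green fluorescence (488 nm ex, 500–520 nm em) from objects 5–250 µm, reflecting correct splicing of an EGFP-654 reporter. Compounds were applied for 2 days at 37 °C to overnight-plated HeLa EGFP-654 cells; controls were DMSO and 500 nM IVS2-654 PNA.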

The nature of experiment [8]: qHTS Assay for Identification of Small Molecule Agonists for Hypoxia Response Element Signaling Pathway (AID 914; active means well fitted activation curve with a large enough effect in the signal ratio, with a control signal flat, not every such curve was filed as active; the % refers to the signal ratio; further: % of control where 0% means no effect). As to conditions: ME-180 (cervical carcinoma) HRE-bla reporter, beta-lactamase ratio, CoCl2, 17 h; stronger effect = higher value. In outline: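 Reporter activity (beta-lactamase, CCF4 460nm/530nm ratio) in HRE-bla ME-180 cells is recorded after 17 h compound exposure with EC50 CoCl2 at 37 degrees Celsius. AC50 values come from titration data.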

A short description of experiment [9]: Cellular Toxicity (caspase-3) HepG2 (AID 654).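 Further: cells exposed to compound for 16 hours before reading; 0% = DMSO alone and 100% = caspase signal from 100 µM tamoxifen.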 In a few lines: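 HepG2 cells (1500/well) in complete medium were treated with compounds for 16 hr at 37 °C. Caspase-3/7 activity was then read as luminescence from peptide-aminoluciferin cleavage. AC50 came from Hill fits, normalized to DMSO and 100 uM tamoxifen.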
A short description of experiment [10]: Cellular Toxicity (caspase-3) Jurkat (AID 655).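 Further: cells exposed to compound for 16 h at 37 °C before reading.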 Further: potency means the concentration at half of the fitted maximal effect. In outline:
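Jurkat cells (5000/well) in complete medium exposed 16 h at 37 C; caspase-3/7 activity read by Caspase-Glo luminescence after 20 min at room temperature. Normalized to DMSO and 100 uM tamoxifen; AC50 from Hill fits.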

A short description of experiment [11]: Cellular Toxicity (caspase-3) HUV-EC-C (AID 656).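 Further: 0% = DMSO basal and 100% = 100 µM tamoxifen.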 In outline:
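HUV-EC-C cells (1000/well) in complete medium, compound-treated 16 h at 37 °C; caspase-3/7 activity read by Caspase-Glo 3/7 luminescence. Normalized to DMSO (basal) and 100 uM tamoxifen (100%); AC50 from Hill-equation concentration-response fits.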

The nature of experiment [12]: Cellular Toxicity (caspase-3) BJ (AID 658).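 Further: 0% = DMSO basal and 100% = 10 µM staurosporine.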 In outline: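 Readout: Caspase-Glo 3/7 luminescence increase in BJ cells after 16 hr treatment at 37 °C. Staurosporine and tamoxifen served as positive controls; AC50 values came from Hill modelling of data normalized to DMSO and 10 uM staurosporine.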
Experiment [13] in a line: Cellular Toxicity (caspase-3) MRC-5 (AID 659).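 Further: 0% = DMSO basal and 100% = 10 µM staurosporine.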 As to conditions: Potency: caspase-3 activation. In a few lines:
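Concentration-dependent caspase 3/7 activation is measured in human normal lung fibroblasts (MRC-5) following 16-hour treatment. AC50 values come from standard Hill-equation modeling of luminescence normalized to DMSO and 10 uM staurosporine.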

Experiment [14] can be described thus: Cellular Toxicity (caspase-3) Mesangial (AID 660).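 Further: cells exposed to compound for 16 h before the caspase read.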 In a few lines:
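Human renal glomerular mesangial cells (1000/well) were treated with compounds for 16 h at 37 °C in complete medium, then caspase 3/7 activity was read by Caspase-Glo luminescence. Data were normalized to DMSO and 100 uM tamoxifen; AC50 from Hill fits.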

The nature of experiment [15]: Cellular Toxicity (caspase-3) SK-N-SH (AID 661). Further: potency means the concentration at half of the fitted maximal effect.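 On caspase-3 activation: 0% = DMSO basal and 100% = 10 µM staurosporine.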 As to conditions: SK-N-SH caspase-3 activation, qHTS; caspase-3 activation: at 91.7 µM (top of the series), DMSO as zero, staurosporine as full. In a few lines: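 SK-N-SH human neuroblastoma cells (1500/well) were treated with compounds for 16 hr at 37 °C in complete medium; caspase 3/7 activity was read by Caspase-Glo luminescence. AC50 came from Hill fits of data normalized to DMSO and 10 uM staurosporine.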

The nature of experiment [16]: Cellular Toxicity (caspase-3) Hek293 (AID 664).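 Further: cells exposed to compound for 16 h at 37 °C before readout.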 In a few lines:
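HEK293 cells were exposed to compounds in complete medium for 16 hr at 37 °C, then caspase-3/7 activity was read by Caspase-Glo 3/7 luminescence after 20 min at room temperature. Data normalized to DMSO and 100 uM tamoxifen; AC50 from Hill fits.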

Experiment [17] is described as follows: Cellular Toxicity (caspase-3) N2a (AID 665).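 Further: compound exposure lasted 16 h at 37 °C before readout.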 In outline:
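Mouse N2a neuroblastoma cells (1500/well) were treated with compounds for 16 h at 37 °C, then caspase-3/7 activity was read by Caspase-Glo luminescence after 1 h at room temperature. Data were normalized to DMSO and 10 uM staurosporine; AC50 from Hill fits.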

Experiment [18] is described as follows: Cellular Toxicity (caspase-3) Renal Proximal Tubule (AID 667).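 Further: cells exposed to compound for 16 hours at 37 °C before detection; 0% = DMSO basal and 100% = 10 µM staurosporine.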 In a few lines:
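Freshly isolated primary rat kidney proximal tubule cells, 1000/well, treated 16 hr at 37 °C, then Caspase-Glo 3/7 luminescence after 1 hr. Normalized to DMSO and 10 uM staurosporine; AC50 from Hill fit.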

Experiment [19] is described as follows: qHTS Assay for Identification of Small Molecule Agonists for Thrombopoietin (TPO) Signaling Pathway (AID 917). Further: on the % scale 0 is the no-effect control and ±100 the full control effect. In a few lines: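 Murine Ba/F3 cells expressing human TPO receptor and GPIIb-promoter luciferase, IL-3-starved overnight, given compound plus TPO at 26 pM (EC50). After 24 h at 37 C, 5% CO2, luminescence read.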
Experiment [20] can be described thus: qHTS Assay for Identification of Small Molecule Antagonists for Thrombopoietin (TPO) Signaling Pathway (AID 918). Further: potency means the concentration at half of the fitted maximal effect; nearly all actives have a fitted effect of over 60% in size. As to conditions: TPO-dependent cell signaling reporter, antagonist mode. In a few lines: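 Murine Ba/F3 cells stably expressing human TPO receptor and a Glycoprotein IIb promoter–luciferase reporter were IL-3-starved overnight, treated with compounds plus TPO (26 pM final, its EC50) for 24 hrs at 37 C, then read by luminescence.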

Chain of Cytochrome P450 2D6 (Homo sapiens) (P10635 whole entry, looked up): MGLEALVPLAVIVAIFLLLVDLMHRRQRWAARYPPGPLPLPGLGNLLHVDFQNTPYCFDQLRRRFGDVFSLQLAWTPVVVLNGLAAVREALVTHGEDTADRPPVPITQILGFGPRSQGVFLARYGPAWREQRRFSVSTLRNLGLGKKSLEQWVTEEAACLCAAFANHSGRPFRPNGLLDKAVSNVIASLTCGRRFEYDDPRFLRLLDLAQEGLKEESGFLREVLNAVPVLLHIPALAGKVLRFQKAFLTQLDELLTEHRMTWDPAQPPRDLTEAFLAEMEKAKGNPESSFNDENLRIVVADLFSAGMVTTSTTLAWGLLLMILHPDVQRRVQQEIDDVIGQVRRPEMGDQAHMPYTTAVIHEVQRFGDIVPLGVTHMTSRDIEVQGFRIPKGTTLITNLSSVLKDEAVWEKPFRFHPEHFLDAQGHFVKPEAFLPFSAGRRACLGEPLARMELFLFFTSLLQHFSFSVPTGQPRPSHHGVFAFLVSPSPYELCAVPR
Chain of Cytochrome P450 2C19 (Homo sapiens) (P33261 whole entry, looked up): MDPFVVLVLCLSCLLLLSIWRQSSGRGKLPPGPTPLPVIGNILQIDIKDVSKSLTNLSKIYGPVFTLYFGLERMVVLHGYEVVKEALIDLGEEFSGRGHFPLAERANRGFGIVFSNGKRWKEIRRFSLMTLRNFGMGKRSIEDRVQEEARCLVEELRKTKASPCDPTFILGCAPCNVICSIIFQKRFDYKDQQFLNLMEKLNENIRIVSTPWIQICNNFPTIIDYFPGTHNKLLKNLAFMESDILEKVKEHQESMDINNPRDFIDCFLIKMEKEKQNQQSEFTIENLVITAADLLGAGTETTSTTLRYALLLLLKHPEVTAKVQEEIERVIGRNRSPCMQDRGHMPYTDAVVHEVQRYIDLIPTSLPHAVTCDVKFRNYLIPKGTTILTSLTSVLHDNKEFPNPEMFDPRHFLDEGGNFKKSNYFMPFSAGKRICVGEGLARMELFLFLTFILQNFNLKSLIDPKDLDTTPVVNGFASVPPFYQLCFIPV
Chain of Guanine nucleotide-binding protein G(i) subunit alpha-1 (Homo sapiens) (P63096 whole entry, looked up): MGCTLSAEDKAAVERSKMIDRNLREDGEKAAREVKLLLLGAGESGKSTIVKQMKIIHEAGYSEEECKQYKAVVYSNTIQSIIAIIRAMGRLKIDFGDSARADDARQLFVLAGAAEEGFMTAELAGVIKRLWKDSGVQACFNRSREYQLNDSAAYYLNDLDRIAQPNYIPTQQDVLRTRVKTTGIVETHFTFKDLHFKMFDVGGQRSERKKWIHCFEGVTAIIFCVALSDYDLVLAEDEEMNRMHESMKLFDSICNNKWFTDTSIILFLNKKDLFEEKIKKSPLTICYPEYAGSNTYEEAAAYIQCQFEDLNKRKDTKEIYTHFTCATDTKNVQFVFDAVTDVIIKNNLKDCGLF
Chain of Cytochrome P450 3A4 (Homo sapiens) (P08684 whole entry, looked up): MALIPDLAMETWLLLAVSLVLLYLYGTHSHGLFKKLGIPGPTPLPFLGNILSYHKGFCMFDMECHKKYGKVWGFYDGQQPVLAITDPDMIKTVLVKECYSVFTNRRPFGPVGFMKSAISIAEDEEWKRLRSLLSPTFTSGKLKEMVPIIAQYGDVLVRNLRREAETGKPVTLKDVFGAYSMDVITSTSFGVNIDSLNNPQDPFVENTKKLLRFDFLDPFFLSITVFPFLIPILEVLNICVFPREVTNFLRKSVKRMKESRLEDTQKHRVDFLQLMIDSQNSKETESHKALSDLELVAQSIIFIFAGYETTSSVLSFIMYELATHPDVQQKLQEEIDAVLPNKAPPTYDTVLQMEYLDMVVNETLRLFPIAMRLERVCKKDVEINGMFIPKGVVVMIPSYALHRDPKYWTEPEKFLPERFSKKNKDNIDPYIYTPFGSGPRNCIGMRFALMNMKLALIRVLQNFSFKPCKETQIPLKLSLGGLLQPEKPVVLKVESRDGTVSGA

`C[C@H](CS)C(=O)N1CCC[C@H]1C(=O)O`: the Potency result in experiment [1], in [2], in [4] and in experiment [5] was “inactive” throughout. Also, the compound was called inactive in experiment [3].

For the compound `CC(=O)Nc1nnc(S(N)(=O)=O)s1`, the Potency result in [1], in [2], in [4], in experiment [6] and in experiment [5] was “inactive” each time. Further, the call in experiment [3] and in [7] was inactive. Further, the activation in [8] was 10.9% (inactive) and -10.2% (inactive) and -6.49% (inactive).

Consider `CN=C(NC#N)NCCSCc1nc[nH]c1C`, for which the call in [9], in [11], in [12], in experiment [14], in [16] and in experiment [17] was inactive. The compound was classed as inactive in experiment [18] and in experiment [7]. Moreover, the Potency entry in experiment [10], in experiment [13], in experiment [1], in experiment [2], in experiment [4] and in experiment [5] was “inactive” in each case. Moreover, the caspase-3 activation in experiment [15] is -1.11% (inactive).

Regarding `NC(N)=NC(=O)Cc1c(Cl)cccc1Cl`, the Potency result in experiment [1] and in [2] was “inactive” in each case. Moreover, the Potency in [4] is 0.126 µM (active); in experiment [5], 0.251 µM (active). In addition, the result in experiment [19] was inactive.

As for `CC1=NS(=O)(=O)c2cc(Cl)ccc2N1`, the Potency result in experiment [1], in experiment [2] and in experiment [5] was “inactive” each time. Also, in experiment [4], the Potency result is “inactive and 7.94 µM (active)”. In addition, in experiment [7], the compound was called inactive.

As to `Nc1ncn([C@@H]2O[C@H](CO)[C@@H](O)[C@H]2O)c(=O)n1`, the compound was classed as inactive in experiment [9], in experiment [11], in experiment [12], in experiment [14], in [16] and in [17]. For the same compound, the outcome in experiment [18] and in experiment [7] was inactive. Further, the Potency in [10] was 2 µM (active); in experiment [15], 31.6 µM (active); in experiment [20], 3.16 µM (active). The Potency result in experiment [13] and in experiment [1] was “inactive” each time.

Regarding `C(=C\c1ccccc1)/CN1CCN(C(c2ccccc2)c2ccccc2)CC1`, the Potency entry in experiment [1] is “inactive”.

For the compound `CCCCNC(=O)NS(=O)(=O)c1ccc(C)cc1`, the outcome in experiment [9], in experiment [11], in experiment [12], in experiment [14], in experiment [16] and in experiment [17] was inactive. Moreover, the result in experiment [18] and in experiment [7] was inactive. Moreover, the Potency result in [10], in [13], in [1], in experiment [4] and in experiment [5] was “inactive” each time. Besides, the caspase-3 activation in experiment [15] is -0.361% (inactive).

In the case of `CC1=C(C)C(=O)C(CCCCC#CCCCC#CCO)=C(C)C1=O`, the Potency result in [1] is “inactive”. In addition, the Potency in experiment [2] was 5.01 µM (active); in experiment [4], 31.6 µM (active); in [5], 5.01 µM (active).

With `C[C@]12C=CC(=O)C=C1CC[C@H]1[C@@H]3C[C@@H](O)[C@](O)(C(=O)CO)[C@@]3(C)C[C@H](O)[C@@]12F`, the Potency result in [1] is “inactive”.

As for `c1cc(CN2CCCCC2)cc(OCCCNc2nc3ccccc3s2)c1`, the Potency entry in experiment [1] was “inactive”.

Regarding `CN(C(=O)CCCOc1ccc2[nH]c(=O)ccc2c1)C1CCCCC1`, the Potency entry in [1], in [2], in experiment [4] and in experiment [5] was “inactive” in each case. Besides, the compound was called inactive in experiment [19].

Consider `O=C1CC2(CCCC2)CC(=O)N1CCCCN1CCN(c2ncccn2)CC1`, for which, in experiment [1], the Potency result is “inactive”.
